Measured values reported in patent US5750335, “Screening for genetic variation” (Massachusetts Institute of Technology).

The sequences below were run against T1, MutS (Salmonella typhimurium, UniProt P0A1Y0 P0A1Y0:1-855) (assay: pulldown; homoduplex control precipitated 53 fold less; 5 mM MgCl2, on ice, competitor DNA). Conditions: tags: none (overproduced from pGW1825); chain copies: 2; label: 32P on DG6R; fully matched homoduplex; second strand (DG5) copied as printed, pairs with DG6R only if read 3'-5' relative to it; dsDNA, one strand shown.
T1 sequence: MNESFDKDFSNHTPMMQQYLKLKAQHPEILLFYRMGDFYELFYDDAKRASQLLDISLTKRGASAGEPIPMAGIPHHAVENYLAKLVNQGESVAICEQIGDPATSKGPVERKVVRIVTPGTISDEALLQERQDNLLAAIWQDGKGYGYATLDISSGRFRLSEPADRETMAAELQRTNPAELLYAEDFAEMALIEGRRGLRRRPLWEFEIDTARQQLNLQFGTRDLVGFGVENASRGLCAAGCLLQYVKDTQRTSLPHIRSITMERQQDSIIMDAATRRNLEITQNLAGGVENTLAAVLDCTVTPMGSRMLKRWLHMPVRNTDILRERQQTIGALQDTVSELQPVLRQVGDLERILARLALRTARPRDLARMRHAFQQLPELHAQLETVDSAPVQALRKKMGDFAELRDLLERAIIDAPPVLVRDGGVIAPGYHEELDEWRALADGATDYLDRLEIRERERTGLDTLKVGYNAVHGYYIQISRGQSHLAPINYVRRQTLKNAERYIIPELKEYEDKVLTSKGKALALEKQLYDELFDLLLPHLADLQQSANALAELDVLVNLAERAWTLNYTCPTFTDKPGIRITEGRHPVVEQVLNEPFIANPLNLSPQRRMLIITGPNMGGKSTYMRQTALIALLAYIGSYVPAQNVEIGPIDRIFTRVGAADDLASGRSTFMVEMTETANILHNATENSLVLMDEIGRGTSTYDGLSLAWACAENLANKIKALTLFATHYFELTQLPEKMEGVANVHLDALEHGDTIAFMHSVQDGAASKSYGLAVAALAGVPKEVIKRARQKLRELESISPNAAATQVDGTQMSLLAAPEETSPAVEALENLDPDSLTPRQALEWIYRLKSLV
Experimental: Affinity fractionation of heteroduplex nucleic acid was performed as follows. Two binding reactions were incubated on ice for 30 minutes, one containing heteroduplex nucleic acid and a control containing homoduplex DNA. The heteroduplex reaction contained 14.5 pMol of MutS, 200 fmol of DG-4/6 Het, and 2 ug of competitor nucleic acid in a total volume of 20 ul. The control reaction contained 14.5 pmol of MutS, 200 fmol of DG-5/6 Hom, and 2 ug of competitor nucleic acid in a total volume of 20 ul. After 30 minutes on ice, 5 ul of anti-MutS antibody was added to each binding reaction, and the result was incubated on ice for 60 minutes. 10 ul of Staphylococcus aureus cells that had been washed twice in assay buffer were added to both binding reactions (see McKay, 1981, supra) and the result was incubated on ice for an additional 30 minutes. Both reactions were then spun in a microfuge for 3 minutes at 4° C. and the pellet was washed 8 times in assay buffer.

| Sequence | binding signal |
| --- | --- |
| GATCCGTCGACCTGCA | 1 fold (reference) |
